Inconclusive results are not listed. The source made the active and inactive calls. The call rests on the fitted dose curve; in most records, active means well fitted curve in either direction with a large enough effect (not every such curve was filed as active); inconclusive means small, poorly fitted or top-dose-only effect, or another doubt; inactive means flat fitted curve, though single readings scatter.
Assay: AP1 Signaling Pathway (AID 357);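 further: ME-180 reporter cells stimulated with EGF at its EC50 level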
Conditions: ME-180 (cervical carcinoma) AP-1-bla reporter, EGF-induced, beta-lactamase ratio, 5 h; at 7.69 µM (top of the series) unless noted
Source text: NCGC Assay Overview: Activator protein-1 (AP-1), a transcription factor, plays an important role in tumor genesis by regulating genes involved in cell proliferation, differentiation, apoptosis, and angiogenesis. AP-1 activity is induced by a complex network of signaling pathways that involves extracellular signals, such as growth factors. The AP-1 protein complex formed from c-Fos and c-Jun binding to the AP-1 response element results in transcriptional activation of genes containing such elements within their promoter. Low molecular weight molecules have been discovered and developed to modulate various components of these signaling pathways, for example, MAP kinase inhibitors. However, many points of pathway modulation remain untested due to the lack of chemical probes making this signaling locus of general interest. Using a beta-lactamase reporter-gene under control of the AP-1 response element, a cell-based assay [CellSensor(TM) AP-1-bla ME-180 developed by Invitrogen Corp.] was used to measure EGF-induced signaling. Library compounds were measured for their ability to modulate positively or negatively the action of EC50 EGF on reporter gene activity. Compounds were screened in a titration series in 1536-well format. Positive and negative modulators were identified based on the AC50 values derived from the screening data.
NCGC Assay Protocol Summary: 2500 cells/5uL in Opti-MEM medium containing 0.5% dialyzed FBS, 0.1 mM NEAA, 1 mM sodium pyruvate and 10 mM HEPES was dispensed into 1536-well plates and cells were cultured at 37 degrees Celsius overnight. […] After centrifugation at 1000 rpm for 2 seconds the plates were incubated at 37 degrees Celsius for 5 hours. 1 uL of CCF4-dye mixture was added to each well. After incubated at room temperature for 2.5 hours the plates were measured on an EnVision plate reader at Excitation 405nm, Emission1=460nm and Emission 2=530nm. The %Activity was determined from the ratio of 460nm/530nm.
On the % scale 0 is the no-effect control and ±100 the full control effect.

Activity change, negative = inhibition, inactive:
NC(N)=N/N=C(/c1ccccc1)c1ccc(O)cc1O -6.42%
NCCc1nc(-c2nc(C(=O)O)cs2)cs1 -1.29%
O=S(=O)(O)c1cc(S(=O)(=O)O)c2c(N=Nc3cccc4ccccc34)c(O)ccc2c1 4.87%
CC(=O)OCC(=O)[C@@]1(O)CC[C@@H]2[C@@H]3CCC4=CC(=O)CC[C@@]4(C)[C@H]3C(=O)C[C@]21C 4.78% [at 38 µM]
O=C(O)CCCc1ccc2ccccc2c1 -3.28%
O=C(Nc1ccc2oc(=O)c(C(=O)O)cc2c1)Oc1ccccc1 -4.82%
NNC(=O)CNc1cccc(Br)c1 -0.367%
CC1(C)O[C@@H]2O[C@H]([C@@H]3COC(C)(C)O3)[C@H](N)[C@H]2O1 5.74%
O=C1c2ccccc2C(=O)N1C[C@]1(C(=O)O)NCCS1(=O)=O -0.765%
CCc1cccc2c3c([nH]c12)[C@](CC)(CC(=O)O)OCC3 6.07% [at 38 µM]
CC(=NC1CCCCC1)c1ccccc1O 6.06%
COc1ccc2c(c1)Cc1cc(N=[N+]([O-])c3ccc4c(c3)Cc3cc(OC)ccc3-4)ccc1-2 -9.92%
COc1cc([C@H](O)CO)ccc1O -0.627% [at 38 µM]
NS(=O)(=O)c1ccc(N=Nc2ccc(O)c(C(=O)O)c2)cc1 -0.844%
CC(NC(=O)c1ccccc1)(C(=O)O)C(=O)O 2.23%
O=C(CCCc1ccccn1)c1ccccc1 4.82%
CN(C)Cc1c[nH]c2nc[nH]c(=O)c12 1.16%
O=C(O)CCC(=O)Nc1ccc2ccccc2c1 -0.421%
Nc1nc(SCCc2ccccc2)c2[nH]cnc2n1 -4.07%
NCC[C@H](N)C(=O)O -2.63%
O=C(O)CCc1c2ccc(=O)c(O)c-2oc2c(O)c(O)ccc12 3.21%
C/C(=N/S(=O)(=O)c1ccc(Cl)c(Cl)c1)OCC(C)(C)C 2.66%
Nc1ncnc2nn([C@H]3O[C@@H](CO)[C@@H](O)[C@H]3O)nc12 -9.36%
COc1ccc2nc(NCN3C(=O)c4ccccc4C3=O)sc2c1 2.48%
Cc1ccc2ccccc2c1CSc1nc(N)nc2c1ncn2CC(C)C -11.7%
O=C(O)C[C@H](Cc1ccccc1)C(=O)O 11%
O=S(=O)(c1cnccc1N1CCN(CCO)CC1)N1CCCC1 7.47%
CC(C)Oc1cc(O)c2c(c1)OCC=C2CCC(=O)O 0.742%
O[C@H](C[C@@H]1CCCCN1)c1ccc2c(c1)oc1ccccc12 6.24%
O=C(O)CC[C@@]1(c2ccccc2)NC(=O)NC1=O 3.07%
Cc1[nH]c2c(C)ccc(C)c2c1CC(=O)O -6.88%
O=C(O)COc1c(Cl)cc(Cl)c2cccnc12 6.1%
N[C@@H](CSC1(c2ccc(Cl)cc2)c2ccccc2-c2ccccc21)C(=O)O -8.46%
N#C[C@@H](N=Nc1ccccc1C(=O)O)C(N)=O 9.26%
O=C(O)C(Cc1ccccc1)Cc1ccccc1 8.41%
CC1(C)CCC(=O)N[C@H]1CC(=O)C[C@H]1NC(=O)CCC1(C)C -7.26%
CCN(CC)CC[n+]1ccc2c(C)c3[nH]c4ccc(O)cc4c3c(C)c2c1 0.748%
CC[C@H](CN(C)C)C(=O)c1ccco1 3.81%
Nc1n[nH]c2ccccc12 -6.63%
CN(C)Cc1cc(C(C)(C)C)cc(CN(C)C)c1O 12.4%

From PubChem BioAssay (NCATS)
